Screening results from PubChem.
Hits are enriched below; roughly 18% of the tested compounds scored in any of these assays.
TDP1 cell noCPT – qHTS for Inhibitors of human tyrosyl-DNA phosphodiesterase 1 (TDP1): qHTS in cells in absence of CPT. DT40 Tdp1-/- hTDP1 cells, no CPT, ATP luminescence, 48 h. Potency, µM (doses to about 46.2 µM), hits mostly inhibitors. hit rate 15% among 420,000. AID 686978, 2013; note: nearly all actives have a fitted effect of over 55% in size
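Seeded 400 DT40-hTDP1 cells/well (vehicle DMSO, no 20 nM CPT); pinned compounds; ≥48 hr at 37 °C; CellTiter-Glo luminescence as viability measure.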
TDP1 inh – qHTS Assay for Inhibitors of Tyrosyl-DNA Phosphodiesterase (TDP1) | Tyrosyl-DNA phosphodiesterase 1 (Homo sapiens), Q9NUW8 | recombinant TDP1, AlphaScreen DNA substrate cleavage | Potency, µM (top dose mostly 130 µM), most hits filed as inhibitors | hit rate 0.28% among 350,000 | AID 485290, 2010; note: nearly all actives have a fitted effect of over 40% in size
Target sequence (Q9NUW8 whole entry, looked up): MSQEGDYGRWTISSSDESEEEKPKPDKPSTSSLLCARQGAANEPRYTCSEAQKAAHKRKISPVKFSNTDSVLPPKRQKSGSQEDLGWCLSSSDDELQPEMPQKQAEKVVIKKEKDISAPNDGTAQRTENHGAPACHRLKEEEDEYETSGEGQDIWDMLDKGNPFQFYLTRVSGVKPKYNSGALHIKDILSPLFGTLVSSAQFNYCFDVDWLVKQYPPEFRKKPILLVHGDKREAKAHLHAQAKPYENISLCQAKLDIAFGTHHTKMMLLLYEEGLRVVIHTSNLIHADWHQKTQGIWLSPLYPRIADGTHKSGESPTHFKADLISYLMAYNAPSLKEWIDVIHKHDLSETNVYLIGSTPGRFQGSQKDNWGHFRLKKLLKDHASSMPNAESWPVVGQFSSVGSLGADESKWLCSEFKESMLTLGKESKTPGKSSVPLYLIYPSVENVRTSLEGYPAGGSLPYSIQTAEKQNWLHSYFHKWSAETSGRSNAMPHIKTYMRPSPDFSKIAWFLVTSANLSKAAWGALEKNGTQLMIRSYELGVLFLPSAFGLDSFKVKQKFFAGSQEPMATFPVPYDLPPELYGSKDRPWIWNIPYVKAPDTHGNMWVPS
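Recombinant E. coli-expressed Tdp1 (1 nM) preincubated with compound 15 min at RT, then 5'-biotin/3'-phosphotyrosine-FITC DNA substrate (15 nM) added for 5 min. AlphaScreen beads (10 ug/ml) added, 10 min RT; tyrosine-FITC cleavage read as signal loss.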
DT40 TDP1 CPT – qHTS for Inhibitors of human tyrosyl-DNA phosphodiesterase 1 (TDP1): qHTS in cells in presence of CPT | chicken DT40 Tdp1-/-;hTDP1 cells + 20 nM CPT, ATP luminescence, 48 h | hit rate 12% among 420,000 | AID 686979, 2013 | Potency, µM (titrated, usually from 46.2 µM), most hits filed as inhibitors; note: nearly all actives have a fitted effect of over 55% in size
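Chicken DT40 Tdp1-/- cells stably complemented with human TDP1 were seeded at 400 cells/well in medium containing 20 nM camptothecin, exposed to pin-transferred compounds, and grown at 37 °C for at least 48 hr. Viability was read as ATP luminescence.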
HepG2 tox – qHTS for Inhibitors of TGF-b: Cytotox Counterscreen; hit rate 0.76% among 410,000; AID 588856, 2011; HepG2 CAGA-GFP viability, ATP luminescence, 18 h; Potency, µM (titrated, usually from 46.1 µM), actives largely listed as cytotoxic
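HepG2 CAGA-GFP cells (1000/well, DMEM with 1% FBS) received compound, then TGF-beta at 500 pg/mL final, and were incubated 18 hours at 37 degrees C. Viability was read by CellTiter-Glo luminescence. Media-only wells were set as complete cell-killing and DMSO as no toxicity.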
TGFb SMAD3 inh – qHTS for Inhibitors of TGF-b; AID 588855, 2011; Potency, µM (doses to about 46.1 µM), usual class: inhibitors; HepG2 CAGA-GFP TGF-b/SMAD3 reporter, GFP fluorescence, 18 h; TGF-beta stimulated, 500 pg/mL final; hit rate 1.2% among 410,000; note: nearly all actives have a fitted effect of over 65% in size
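Using HEPG2 CAGA-GFP reporter cells at 1000 cells/well, we pinned test compounds, stimulated with recombinant TGF-beta (500 pg/mL final) and measured total well GFP after 18 h.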
IL-1B inflam inh – qHTS for Inhibitors of Inflammasome Signaling: IL-1-beta AlphaLISA Primary Screen. THP-1 LPS/ATP IL-1B secretion, AlphaLISA, 16 h; hits give low values. activity change, % at 57.5 µM. hit rate 4.7% among 360,000. AID 743279, 2014; in the data active = activity change below about -50%; inconclusive = mostly about -30% to -49%
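THP-1 cells pretreated 1 hr with compounds (up to 57.5 uM final), then stimulated with LPS (250 ng/mL final) plus ATP (1.25 mM final); secreted IL-1B measured by AlphaLISA after 16 hr, decreased signal indicating inhibition.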
A number is an active result; . = inactive; ? = inconclusive; / = no result shown; [ ] = another dose, or the depositor's remark. Unless noted, calls come from the whole dose curve; as a rule, active = well fitted curve in the direction sought with a large enough effect; inconclusive = small, poorly fitted or top-dose-only effect, or another doubt; inactive = no such curve, though single readings can be large; an effect the other way counts as inactive or inconclusive.

SMILES | TDP1 cell noCPT | TDP1 inh | DT40 TDP1 CPT | HepG2 tox | TGFb SMAD3 inh | IL-1B inflam inh
C/C(=N\NC(=O)c1ccc(N/N=C(\C)c2ccncc2)cc1)c1ccncc1 | 21µM | . | ? | . | . | -82
O=C(NCc1nnc2n1CCN(Cc1cccc(Cl)c1)CC2)c1cccc(F)c1 | 4.1µM | / | 5.2µM | / | / | /
Brc1ccc(OCc2ccccc2)c(CNCc2ccncc2)c1 | ? | . | 16µM | . | . | -59
Cc1ccccc1Cn1c(=O)n(CCC(=O)NCc2ccco2)c(=O)c2sccc21 | . | . | . | . | . | /
CCN(CC)c1nc2ccccc2nc1C(=O)Nc1ccc(C(C)=O)cc1 | ? | . | ? | . | . | /
NS(=O)(=O)Nc1ccccc1Br | / | . | / | . | . | /
O=C(CCOc1ccccc1)N(Cc1cccnc1)c1nc2ccc(F)cc2s1 | ? | . | ? | . | ? | /
O=C1NC(=S)SC1=Cc1ccccc1Br | ? | / | ? | . | ? | .
CSc1nc2sc3c(c2c(=O)n1-c1ccc(C)cc1)CCCC3 | 8.2µM | .[12.3 µM] | ? | . | . | /
COC(=O)c1cc(S(=O)(=O)Nc2cccc(-c3ccno3)c2)c[nH]1 | 7.31µM | / | 11.6µM | . | . | .
CC(=O)c1c(C)[nH]c(C(=O)CSc2nc3ccccc3n2C)c1C | 9.2µM | . | 15µM | . | . | .
CCN(CC)C(=O)Cn1cc(S(=O)(=O)CC(=O)Nc2ccc(C(N)=O)cc2)c2ccccc21 | . | . | . | . | . | .
CCOC(=O)c1c(C)[nH]c(C)c1S(=O)(=O)N1CCC(C(=O)NCc2cccc(C)c2)CC1 | . | . | . | . | . | /
CCCC(NC(=O)Cc1c(C)c2c(cc(C)c3c(C)coc32)oc1=O)C(=O)O (centres undefined) | . | / | . | . | . | .
O=C(N/N=C\c1ccncc1)c1ccccc1O | . | . | . | . | . | .
CCc1ccc(NC2=CC(=O)C(=O)c3ccccc32)cc1 | 2.9µM | / | 2.3µM | 2.8µM | 2µM | -87
O=C(Cn1cnc2cc([N+](=O)[O-])ccc2c1=O)Nc1ccc(Br)cc1 | . | . | . | . | . | .
COc1ccc(N2CC(O)(c3ccc(F)cc3)[N+]3=C2CCCC3)cc1 (centres undefined) | ? | . | ? | . | . | .
Nc1ccc(C(=O)n2c3ccccc3c3ccccc32)cc1 | 2.3µM | . | 1.8µM | . | . | .
O=C(NCc1ccccc1Cl)c1ccc(CS(=O)(=O)c2ccc(Br)cc2)o1 | 13µM | . | 23µM | . | ? | /
COc1cc(C=c2c3ccccc3n3c2cc(-c2ccccc2)[n+]3C)cc(OC)c1OC | 4.6µM | / | 5.2µM | . | ? | .
COC(=O)[C@@]12CCCCN1[C@H](c1ccc(-c3cc(C(C)=O)cs3)c(OC)c1)[C@H]1C(=O)N(C)C(=O)[C@H]12 | 2.91µM | . | 4.11µM | . | . | .
Cc1ccc(C)c(CSc2nc3ccncc3n2Cc2nc(-c3ccccc3Cl)oc2C)c1 | ? | . | 20.6µM | . | ? | /
Cc1cc(C(C)(C)C)cc(C)c1C[n+]1ccc2ccccc2c1 | 0.23µM | / | 0.41µM | . | ? | -52
COC(=O)C1Cc2c([nH]c3ccccc23)C2(CCN(Cc3ccccc3)CC2)N1 (centres undefined) | 21µM | / | ? | . | ? | -86
SMILES | TDP1 cell noCPT | TDP1 inh | DT40 TDP1 CPT | HepG2 tox | TGFb SMAD3 inh | IL-1B inflam inh
CC1CN(CC(=O)NCC2(N3CCOCC3)CCCC2)Cc2cc(Cl)ccc2O1 (centres undefined) | ? | / | .[9.04 µM] | / | / | /
Cc1cc(C)c2c(n1)SCCN2C(=O)Nc1ccc(C(=O)Nc2ccc(C(C)C)cc2)cc1 | ? | . | ? | . | ? | /
O=c1c2cc(F)ccc2sn1-c1ccccc1 | 2.1µM | . | 1.8µM | . | 11µM | .
O=C(Nc1nnc(CCc2ccccc2)s1)C1CCN(C(=O)c2ccco2)CC1 | ? | / | ? | . | . | /
Cc1oc2c(cc(NS(=O)(=O)c3ccc(Cl)cc3)c3ccccc32)c1C(=O)OCc1ccccc1 | ? | / | ? | . | ? | /
O=C(NNC(=O)c1cccc2ccccc12)c1ccccc1O | ? | . | 15µM | . | . | .
N#CC1=C2N=C(N)c3ccccc3N2C2=C(C(=O)CCC2)C1c1ccc(Cl)cc1 (centres undefined) | 16µM | . | 21µM | . | ? | .
O=C(Cc1cccc(NC(=O)C2CCN(C(=O)c3ccccc3)CC2)c1)Nc1cccc(C(=O)N2CCCCC2)c1 | . | / | . | . | . | .
Cc1cc(N2CCN(c3cccc(C(F)(F)F)c3)CC2)n2nc(-c3ccccc3C)nc2n1 | 16µM | . | 18µM | . | . | /
CN(C)S(=O)(=O)c1cc(NC(=O)COC(=O)CC2Sc3ccccc3NC2=O)ccc1Cl (centres undefined) | . | . | . | . | . | .
CCOC(=O)[C@]12CCCC=C1N(Cc1ccco1)C(=O)[C@H](CC(=O)NCCCCc1ccccc1)C2 | ? | / | 23.1µM | / | / | ?
Cn1c(C(=O)NCc2ccccc2)cc2oc3ccccc3c21 | . | . | . | . | . | ?
Cc1ccc(OCCCn2c(-c3ccc(Cl)cc3)nc3ccccc3c2=O)c(C)c1 | . | / | . | . | . | /
Cn1c(SCC(=O)NCC2CCCO2)ncc(C(=O)Nc2ccccc2)c1=O (centres undefined) | 23µM | / | 26µM | . | . | -74
Cc1cc(-c2ccnc(-n3ncc(C(=O)NCC4COCCO4)c3C)n2)c(C)s1 (centres undefined) | 4.1µM | / | ? | / | / | /
Cc1cccc(NC2=C(Cl)C(=O)OC2NC(=O)c2ccccc2)c1 (centres undefined) | . | . | . | . | . | .
O=C(NNC(=O)c1ccccc1O)c1cc2ccccc2o1 | 23µM | / | ? | . | ? | .
O=C(C1CC1)N1CCN(c2nc3c(Cl)cccc3s2)CC1 | 21µM | . | 21µM | . | . | /
Cc1cc(C2=NNC(=Nc3ccccc3)SC2)c(C)n1C | ? | . | ? | . | . | .
CCOC(=O)C1(C)C=C(Nc2cccc(C(=O)O)c2)C(=O)N1c1cccc(C(=O)O)c1 (centres undefined) | . | / | . | . | . | /
